# In paper PMC5998130:
# Target: Smad nuclear-interacting protein 1 (UniProt Q8TAD8)
# Test: mass-spectrometry hit list; affinity purification or IP with mass spectrometry
substance,measurement,value
"DNA-directed RNA polymerase II subunit RPB1, P24928",listed as a hit,yes
